According to ChEMBL document CHEMBL3988442, “University of Dundee, Small-Polar-MMV Screening Library” (2021):
For some of these results: Measured potencies and affinities stand elsewhere.

What was measured:
[1] = biological target: Protein translocase subunit SecA (Escherichia coli (strain K12)) (UniProt P10408); assay: Assay to Identify E. coli SecA ATPase Inhibitors; format: functional; set-up: scale not given: direction of the effect not stated beside the values; details: 30 µM
[2] = biological target: T1, Ubiquitin-activating enzyme e1, putative (Leishmania donovani (strain BPK282A1)) (UniProt E9BSI1); assay: Leishmania donovani Ubiquitin Activating Enzyme (LdE1); format: functional; set-up: scale not given: direction of the effect not stated beside the values; details: 30 µM
T1 sequence (whole entry): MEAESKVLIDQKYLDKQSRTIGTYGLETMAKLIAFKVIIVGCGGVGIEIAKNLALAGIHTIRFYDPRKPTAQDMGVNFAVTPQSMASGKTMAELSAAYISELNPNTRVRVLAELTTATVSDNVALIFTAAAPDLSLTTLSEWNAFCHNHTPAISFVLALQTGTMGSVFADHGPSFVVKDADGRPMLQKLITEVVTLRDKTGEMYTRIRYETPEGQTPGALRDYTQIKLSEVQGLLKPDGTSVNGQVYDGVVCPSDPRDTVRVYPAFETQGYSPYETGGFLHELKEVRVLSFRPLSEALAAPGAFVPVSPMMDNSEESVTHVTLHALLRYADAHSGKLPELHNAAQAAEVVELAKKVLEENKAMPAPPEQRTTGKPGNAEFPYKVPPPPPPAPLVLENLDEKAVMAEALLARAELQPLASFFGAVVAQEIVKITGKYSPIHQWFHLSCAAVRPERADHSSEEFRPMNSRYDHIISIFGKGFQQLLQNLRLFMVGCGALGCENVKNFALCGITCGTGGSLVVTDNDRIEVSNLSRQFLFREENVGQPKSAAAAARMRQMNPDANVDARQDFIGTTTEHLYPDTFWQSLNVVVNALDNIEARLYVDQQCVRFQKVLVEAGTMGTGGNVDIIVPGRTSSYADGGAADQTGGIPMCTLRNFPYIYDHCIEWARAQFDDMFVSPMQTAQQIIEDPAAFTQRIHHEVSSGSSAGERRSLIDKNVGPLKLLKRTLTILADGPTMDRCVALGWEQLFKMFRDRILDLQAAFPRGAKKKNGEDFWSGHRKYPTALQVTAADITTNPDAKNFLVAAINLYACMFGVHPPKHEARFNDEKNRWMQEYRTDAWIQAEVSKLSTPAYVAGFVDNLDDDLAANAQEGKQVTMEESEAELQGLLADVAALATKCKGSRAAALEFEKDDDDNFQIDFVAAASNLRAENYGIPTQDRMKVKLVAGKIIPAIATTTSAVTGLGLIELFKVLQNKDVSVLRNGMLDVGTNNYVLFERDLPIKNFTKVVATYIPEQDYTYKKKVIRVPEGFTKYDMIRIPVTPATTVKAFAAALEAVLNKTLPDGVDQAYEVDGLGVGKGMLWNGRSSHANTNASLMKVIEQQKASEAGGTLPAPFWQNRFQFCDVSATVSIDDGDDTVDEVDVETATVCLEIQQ

[3] = biological target: AMP-activated protein kinase, AMPK (Homo sapiens) (UniProt P54646+O43741+P54619+Q9UGJ0+Q9Y478+Q13131+Q9UGI9); assay: AMP-dependent Kinase enzyme assay. An in vitro enzyme assay that detects ADP turnover that is directly proportional to AMPK activity. This uses naive AMPK that is activated during the assay with MK-8722; format: functional; set-up: scale not given: direction of the effect not stated beside the values; details: 30 µM
[4] = biological target: Sialic acid-binding Ig-like lectin 9 (Homo sapiens) (UniProt Q9Y336); assay: Hs-Siglec9 ALPHAscreen SOP 20170721; set-up: scale not given: direction of the effect not stated beside the values; details: 10 µM
Sialic acid-binding Ig-like lectin 9 (Homo sapiens), sequence (Q9Y336 whole entry): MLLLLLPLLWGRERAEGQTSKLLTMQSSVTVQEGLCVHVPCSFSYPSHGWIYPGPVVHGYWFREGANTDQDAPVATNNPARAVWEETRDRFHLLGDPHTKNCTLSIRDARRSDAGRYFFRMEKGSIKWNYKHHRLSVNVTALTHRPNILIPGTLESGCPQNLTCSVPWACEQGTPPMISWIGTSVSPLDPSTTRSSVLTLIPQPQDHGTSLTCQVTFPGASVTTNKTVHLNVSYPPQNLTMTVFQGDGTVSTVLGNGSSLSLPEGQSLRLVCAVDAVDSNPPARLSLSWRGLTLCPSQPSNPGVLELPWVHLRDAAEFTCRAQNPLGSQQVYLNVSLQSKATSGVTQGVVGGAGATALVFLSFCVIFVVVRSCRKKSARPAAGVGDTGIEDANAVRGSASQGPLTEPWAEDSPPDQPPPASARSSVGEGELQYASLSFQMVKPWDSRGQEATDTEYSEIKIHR

[5] = test system: Trypanosoma cruzi; assay: Trypanosoma cruzi phosphomannomutase and mannose-1-phosphate guanylyltransferase assay; format: functional; set-up: scale not given: direction of the effect not stated beside the values; details: 10 µM
[6] = biological target: T2, Arginase-2, mitochondrial (Homo sapiens) (UniProt P78540); assay: in vitro enzyme assay to detect the production of urea directly proportional to the activity of Arginase II; format: functional; set-up: scale not given: in the data most compounds retested in dose-response had high values
T2 sequence (whole entry): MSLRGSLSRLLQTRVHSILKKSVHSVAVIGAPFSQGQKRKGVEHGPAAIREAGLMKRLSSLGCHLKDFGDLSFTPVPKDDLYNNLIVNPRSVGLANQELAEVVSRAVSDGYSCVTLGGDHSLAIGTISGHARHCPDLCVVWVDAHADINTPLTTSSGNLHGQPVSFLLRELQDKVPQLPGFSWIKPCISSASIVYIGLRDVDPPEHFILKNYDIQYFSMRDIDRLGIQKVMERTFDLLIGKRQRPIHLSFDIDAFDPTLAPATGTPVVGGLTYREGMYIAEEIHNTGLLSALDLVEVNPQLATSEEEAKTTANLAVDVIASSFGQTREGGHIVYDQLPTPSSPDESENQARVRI

[7] = biological target: T3, Proteasome subunit beta (Trypanosoma cruzi) (UniProt O96673); assay: Trypanosoma cruzi proteasome chymotrypsin-like activity (TcProtChymo) assay.; format: functional; set-up: scale not given: in the data most compounds retested in dose-response had high values; details: 9.37 µM
T3 sequence (whole entry): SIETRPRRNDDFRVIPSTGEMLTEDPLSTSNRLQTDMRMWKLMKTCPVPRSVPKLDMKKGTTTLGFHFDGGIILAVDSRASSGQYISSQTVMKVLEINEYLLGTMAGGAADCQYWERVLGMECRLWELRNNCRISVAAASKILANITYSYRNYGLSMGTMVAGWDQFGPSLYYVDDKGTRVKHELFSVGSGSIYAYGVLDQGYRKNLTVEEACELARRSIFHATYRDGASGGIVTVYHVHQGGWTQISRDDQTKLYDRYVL

[8] = species: Homo sapiens; assay: To identify inhibition of the IFN signalling (Jak-Stat) pathway via expression of an eGFP reporter gene under the control of an IFN-stimulated response element (ISRE) containing MxA promoter.; format: functional; set-up: scale not given: direction of the effect not stated beside the values; details: 30 µM
[9] = biological target: T4, Tyrosyl-tRNA synthetase, putative (Trypanosoma cruzi (strain CL Brener)) (UniProt Q4DSP6); assay: Trypanosoma cruzi tyrosyl tRNA synthetase (TcYRS) _High Tyrosine SOP; format: functional; set-up: scale not given: in the data most compounds retested in dose-response had high values; details: 30 µM
T4 sequence (whole entry): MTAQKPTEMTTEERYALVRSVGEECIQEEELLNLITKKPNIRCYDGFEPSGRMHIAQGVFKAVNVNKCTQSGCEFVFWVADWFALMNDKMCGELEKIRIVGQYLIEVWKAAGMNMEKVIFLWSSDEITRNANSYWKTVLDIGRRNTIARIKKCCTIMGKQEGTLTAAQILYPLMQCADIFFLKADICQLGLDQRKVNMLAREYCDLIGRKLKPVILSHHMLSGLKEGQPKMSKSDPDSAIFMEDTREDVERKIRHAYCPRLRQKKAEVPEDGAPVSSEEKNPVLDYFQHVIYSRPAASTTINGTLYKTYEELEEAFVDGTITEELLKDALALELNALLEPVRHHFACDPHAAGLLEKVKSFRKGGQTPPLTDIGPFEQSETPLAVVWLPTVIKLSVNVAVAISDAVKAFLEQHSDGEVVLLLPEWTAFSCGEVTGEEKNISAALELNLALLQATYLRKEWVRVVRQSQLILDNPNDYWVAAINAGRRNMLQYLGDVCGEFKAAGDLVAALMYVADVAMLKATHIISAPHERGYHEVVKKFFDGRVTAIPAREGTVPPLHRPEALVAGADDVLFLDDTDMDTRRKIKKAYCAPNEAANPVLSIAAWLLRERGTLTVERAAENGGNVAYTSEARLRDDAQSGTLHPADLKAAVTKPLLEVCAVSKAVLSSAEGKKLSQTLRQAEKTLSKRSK

[10] = biological target: T4, Tyrosyl-tRNA synthetase, putative (Trypanosoma cruzi (strain CL Brener)); assay: Trypanosoma cruzi tyrosyl tRNA synthetase (TcYRS) SOP; format: functional; set-up: scale not given: direction of the effect not stated beside the values; details: 30 µM
[11] = biological target: Chromo domain-containing protein 1 (Saccharomyces cerevisiae (strain ATCC 204508 / S288c) (Baker's yeast)) (UniProt P32657); assay: ScCHD-1 Enzyme Inhibition Assay; format: functional; set-up: scale not given: in the data most compounds retested in dose-response had high values; details: 30 µM
Chromo domain-containing protein 1 (Saccharomyces cerevisiae (strain ATCC 204508 / S288c) (Baker's yeast)), sequence (P32657 whole entry, the tested form may be a part): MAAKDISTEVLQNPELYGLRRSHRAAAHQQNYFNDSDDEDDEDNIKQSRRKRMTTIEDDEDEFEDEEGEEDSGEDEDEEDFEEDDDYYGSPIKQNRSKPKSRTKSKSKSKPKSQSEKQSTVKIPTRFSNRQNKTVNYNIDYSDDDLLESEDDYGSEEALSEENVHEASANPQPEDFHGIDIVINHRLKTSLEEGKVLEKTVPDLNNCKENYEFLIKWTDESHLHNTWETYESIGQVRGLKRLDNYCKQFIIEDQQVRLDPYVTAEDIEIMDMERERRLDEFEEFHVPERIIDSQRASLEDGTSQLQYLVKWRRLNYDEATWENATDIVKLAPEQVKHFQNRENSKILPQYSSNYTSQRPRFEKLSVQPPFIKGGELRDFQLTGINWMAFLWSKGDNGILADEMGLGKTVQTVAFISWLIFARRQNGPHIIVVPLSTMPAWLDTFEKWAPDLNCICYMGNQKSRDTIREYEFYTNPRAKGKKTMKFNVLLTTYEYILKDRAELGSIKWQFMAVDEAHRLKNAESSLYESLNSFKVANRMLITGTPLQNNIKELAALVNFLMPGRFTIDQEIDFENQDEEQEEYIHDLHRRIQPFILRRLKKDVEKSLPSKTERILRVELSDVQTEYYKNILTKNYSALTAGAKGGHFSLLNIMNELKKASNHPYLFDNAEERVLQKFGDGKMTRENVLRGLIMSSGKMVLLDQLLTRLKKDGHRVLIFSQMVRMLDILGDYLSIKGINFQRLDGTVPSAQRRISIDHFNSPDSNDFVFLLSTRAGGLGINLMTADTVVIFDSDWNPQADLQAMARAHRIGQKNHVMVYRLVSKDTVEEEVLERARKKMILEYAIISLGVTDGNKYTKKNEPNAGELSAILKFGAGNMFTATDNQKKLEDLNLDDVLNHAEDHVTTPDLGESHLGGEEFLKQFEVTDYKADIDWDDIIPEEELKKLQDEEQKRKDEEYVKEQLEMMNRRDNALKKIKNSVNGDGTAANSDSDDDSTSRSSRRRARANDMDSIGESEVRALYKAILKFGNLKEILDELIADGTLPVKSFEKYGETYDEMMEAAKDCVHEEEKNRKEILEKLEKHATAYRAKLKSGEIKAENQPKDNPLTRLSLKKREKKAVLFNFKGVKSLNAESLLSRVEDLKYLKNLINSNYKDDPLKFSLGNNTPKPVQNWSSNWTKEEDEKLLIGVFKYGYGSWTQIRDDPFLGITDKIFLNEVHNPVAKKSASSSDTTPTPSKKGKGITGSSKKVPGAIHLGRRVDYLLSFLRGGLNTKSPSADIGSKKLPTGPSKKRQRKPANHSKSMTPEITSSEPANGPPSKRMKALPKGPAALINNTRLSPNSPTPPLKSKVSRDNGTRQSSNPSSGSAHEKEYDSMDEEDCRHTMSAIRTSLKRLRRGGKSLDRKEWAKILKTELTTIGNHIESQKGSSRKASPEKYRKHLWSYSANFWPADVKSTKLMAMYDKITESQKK

[12] = biological target: T5, Methionyl-tRNA synthetase, putative (Leishmania donovani (strain BPK282A1)) (UniProt E9BF75); assay: Leishmania donovani Methionine tRNA synthetase (LdMetRS):v7. Dose response assay; format: functional; set-up: conc 80 nM, time 150 minutes
T5 sequence (whole entry): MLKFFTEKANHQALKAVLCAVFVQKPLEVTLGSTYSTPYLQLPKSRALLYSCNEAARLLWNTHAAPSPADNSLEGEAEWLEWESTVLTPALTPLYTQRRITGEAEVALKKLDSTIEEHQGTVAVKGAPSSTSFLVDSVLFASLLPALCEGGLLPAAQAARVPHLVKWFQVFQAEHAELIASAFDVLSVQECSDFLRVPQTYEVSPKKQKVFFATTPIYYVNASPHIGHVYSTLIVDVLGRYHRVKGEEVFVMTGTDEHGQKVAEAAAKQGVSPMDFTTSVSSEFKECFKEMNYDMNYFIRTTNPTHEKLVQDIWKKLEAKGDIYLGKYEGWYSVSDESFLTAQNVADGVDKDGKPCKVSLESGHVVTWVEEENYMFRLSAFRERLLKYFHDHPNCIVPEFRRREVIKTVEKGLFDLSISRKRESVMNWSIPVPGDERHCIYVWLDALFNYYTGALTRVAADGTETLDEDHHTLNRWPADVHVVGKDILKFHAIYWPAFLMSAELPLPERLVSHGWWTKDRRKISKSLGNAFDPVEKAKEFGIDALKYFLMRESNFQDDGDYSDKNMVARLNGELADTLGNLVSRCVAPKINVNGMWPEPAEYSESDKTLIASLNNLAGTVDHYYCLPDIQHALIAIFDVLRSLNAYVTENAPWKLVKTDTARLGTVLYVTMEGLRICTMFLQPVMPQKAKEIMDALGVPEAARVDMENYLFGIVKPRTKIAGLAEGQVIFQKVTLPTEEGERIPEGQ

Protein translocase subunit SecA (Escherichia coli (strain K12)), sequence (P10408 whole entry): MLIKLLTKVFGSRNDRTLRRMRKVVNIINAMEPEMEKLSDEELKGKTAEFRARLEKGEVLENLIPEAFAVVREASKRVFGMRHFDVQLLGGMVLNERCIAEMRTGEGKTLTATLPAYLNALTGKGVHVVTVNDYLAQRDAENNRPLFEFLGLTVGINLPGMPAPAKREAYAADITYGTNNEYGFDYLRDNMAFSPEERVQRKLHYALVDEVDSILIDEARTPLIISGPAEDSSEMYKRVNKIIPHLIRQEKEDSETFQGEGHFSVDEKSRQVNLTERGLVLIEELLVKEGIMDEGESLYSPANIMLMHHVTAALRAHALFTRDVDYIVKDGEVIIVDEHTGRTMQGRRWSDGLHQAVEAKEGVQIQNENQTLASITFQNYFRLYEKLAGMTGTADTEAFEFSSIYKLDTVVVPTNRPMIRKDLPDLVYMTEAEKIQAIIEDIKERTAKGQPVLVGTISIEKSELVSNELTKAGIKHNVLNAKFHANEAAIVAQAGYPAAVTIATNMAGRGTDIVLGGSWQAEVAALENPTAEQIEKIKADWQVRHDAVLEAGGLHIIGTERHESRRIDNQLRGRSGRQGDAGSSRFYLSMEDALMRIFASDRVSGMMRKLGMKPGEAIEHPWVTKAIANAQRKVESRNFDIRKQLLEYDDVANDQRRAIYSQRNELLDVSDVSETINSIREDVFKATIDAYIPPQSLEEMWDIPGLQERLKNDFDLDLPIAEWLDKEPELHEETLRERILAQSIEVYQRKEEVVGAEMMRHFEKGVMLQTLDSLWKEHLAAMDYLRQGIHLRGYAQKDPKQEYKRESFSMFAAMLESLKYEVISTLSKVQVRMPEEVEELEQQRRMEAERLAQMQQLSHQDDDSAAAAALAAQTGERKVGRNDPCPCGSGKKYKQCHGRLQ

Row | Compound | Percent Effect [1] [%] | Percent Effect [2] [%] | Percent Effect [3] [%] | Percent Effect [4] [%] | Percent Effect [5] [%] | Percent Effect ([6]; 30 µM) [%] | Percent Effect ([6]; 33.3 µM) [%] | Percent Effect [7] [%] | Percent Effect [8] [%] | Percent Effect [9] [%] | Percent Effect [10] [%] | Percent Effect [11] [%] | PXC50 ([12]; MAX_EFFECT 19.47743468) | PXC50 ([12]; MAX_EFFECT 35.38732394)
1 | CC1=Nc2c(c(=O)[nH]n2C2CCCC2)C(c2cccc(O)c2)S1 (stereo not given) | -2.38 | -1.33 | 11.5 | 2.03 | 1.38 | -1.62 | -1.23 | 11.3 | 36.2 | 14.8 | 20.5 | 0.661 |  | 
2 | c1ccc(C2CCN(c3cncc(-n4cccn4)n3)CC2)cc1 | -1.56 | 8.11 | 3.62 | 3.88 | 1.17 |  | 5.42 | 14.1 | 10 | 9.9 | 18.3 | -4.19 | < 4 | < 4
